Compounds without any hit were thinned out: in the full panel of roughly 83,000, 20% have a hit.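 Treatment: one concentration, 48 hours, 96-well format. Scoring: percent growth, with anything below 10 considered active.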 Unmarked numbers belong to inactive results. Activity calls are given as the source filed them.
Legend:
Assay in all cases: NCI-60 one-dose screen, 48 h (100 = growth as untreated, 0 = no growth, -100 = all killed)
Settings in all cases: 10 µM unless noted
T-47D breast = test system: T-47D breast
BT-549 breast = test system: BT-549 breast
MDA-MB-435 melanoma = test system: MDA-MB-435 melanoma
SW-620 colon = test system: SW-620 colon
MCF7 breast = test system: MCF7 breast
HCT-116 colon = test system: HCT-116 colon
HCC-2998 colon = test system: HCC-2998 colon
KM12 colon = test system: KM12 colon

| Structure (SMILES) | growth (T-47D breast) | growth (BT-549 breast) | growth (MDA-MB-435 melanoma) | growth (SW-620 colon) | growth (MCF7 breast) | growth (HCT-116 colon) | growth (HCC-2998 colon) | growth (KM12 colon) |
| --- | --- | --- | --- | --- | --- | --- | --- | --- |
| O=C(NC(Cc1ccccc1)C(=O)CCl)OCc1ccccc1 (stereo not given) | 70.7% | 41.4% | 16.1% | 48.4% | 29% | 45.9% | 97.1% | 89.1% |
| COc1ccc(C(=O)/C=C/c2cc3ccccc3[nH]c2=O)cc1 | 33.8% | 21.3% | 29.9% | -21% (active) | 15% | 8.02% (active) | – | -32% (active) |
| CC(=O)Oc1ccc(Nc2c3ccccc3nc3ccccc23)cc1 | 7.4% (active) | 55.2% | 8.19% (active) | 3.73% (active) | 3.91% (active) | 14% | – | 18.1% |
| Cc1ccn2c(-c3csc(Nc4cccc(O)c4)n3)c(C)nc2c1 | 34% | 25% | -34.6% (active) | 33.4% | 6.08% (active) | 27.6% | – | 29.9% |
| CSc1nc(NCCO)c(C#N)c(-c2cccc(N)c2)n1 | 87.8% | 98% | 105% | 103% | 94.7% | 98.9% | – | 99.4% |
| CS(=O)(=O)c1c(Nc2ccccc2)n[nH]c1N | 104% | 89.1% | 107% | 112% | 101% | 103% | – | 118% |
| COc1ccc(-c2cc(=O)[nH]c3c(OC)c4ccccc4c(OC)c23)cc1 | 31.6% | 26% | -28.9% (active) | 19.6% | 13.4% | 12.1% | 0.772% (active) | 2.11% (active) |
| CCOC(=O)CC(=O)c1c(C)cc(C)cc1C | 121% | 93.5% | 98.6% | 103% | 97.5% | 91.2% | – | 95.5% |
| CCC(=O)Oc1ccc(/C(=C(\C)c2ccccc2)c2ccc(OCCN(CC)CC)cc2)cc1 | 43.8% | 86.3% | 76.1% | 79.4% | 37.9% | 62.1% | 103% | 80.3% |
| NC(=S)N/N=C/c1ccc(OCc2ccccc2)cc1 | 20.8% | 58.4% | 74% | 66.2% | 52.1% | 52.5% | 79.2% | 84.6% |
| COc1cc(NCCCCN=C(N)NC(N)=NC(C)C)c2ncccc2c1 | -8.55% (active) | 54.8% | 110% | 62.9% | -94.3% (active) | – | 11.9% | 20.1% |
| C[C@@]1(N2C(=O)OC[C@@H]2c2ccccc2)C(=O)N([C@H](CC(=O)N2CCC(N3CCCCC3)CC2)C(=O)NCc2cccc(C(F)(F)F)c2)[C@@H]1/C=C/c1ccccc1 | 27.4% | 78.1% | 1% (active) | 58.5% | 25.3% | – | 47.3% | 55.9% |
| CN1CCCCC1CCN1c2ccccc2Sc2ccc(Cl)cc21 (stereo not given) | 71.1% | 73.8% | 27% | 73.4% | 21.6% | 30.6% | – | 60% |
| CC/C(=C(\c1ccc(O)cc1)c1ccc(OCCN(C)CCN(C)C(=O)CCCCC(=O)c2c(C)[nH]c(/C=C3\N=C(c4ccc[nH]4)C=C3OC)c2C)cc1)c1ccccc1 | 62.4% | 91.5% | 88% | 88% | 41.3% | 56.3% | – | 68.6% |
| CC[n+]1ccc2c(c1)C(=O)c1nccc3c1c-2nc1ccccc13 | 8.59% (active) | -82.7% (active) | 4.27% (active) | 5.32% (active) | -6.21% (active) | – | -21% (active) | 8.87% (active) |
| CC(=O)O[C@H]1CC[C@]2(C)[C@H]3CC[C@@H]4[C@H]5[C@H](C(C)C)CC[C@]5(C(=O)OCC(CO)(CO)N=C(N)N)CC[C@@]4(C)[C@]3(C)CC[C@H]2C1(C)C | 44.6% | 108% | 22.6% | -71.5% (active) | 4.01% (active) | – | -60.9% (active) | 17.4% |
| COc1cc(C2CC(=O)Nc3c2cnn3Cc2ccco2)cc2c1OCCO2 (stereo not given) | 88.8% | 87.7% | 4.28% (active) | 56.6% | 54.1% | 72.5% | – | 48.4% |
| O=C(O)c1cccnc1Br | 85.4% | 110% | 102% | 110% | 96.8% | – | 98.5% | 113% |
| CNCc1cccc2c1OCCOCCOCCN(C)S(=O)(=O)c1ccc(cc1)-c1cnc(N)c(n1)C(=O)N2 | 47% | 55.6% | 46.2% | 37.8% | 42.2% | 15.4% | – | 43.6% |
| O=C(CN1CCN(c2cc3c(cc2F)c(=O)c(C(=O)O)cn3C2CC2)CC1)Nc1cc(=O)[nH]c(=O)[nH]1 | 103% | 83.3% | 102% | 95.4% | 101% | 91.2% | – | 108% |
| COc1c(C2CC(=O)Nc3c2cnn3Cc2ccco2)cc2c(c1OC)OCO2 (stereo not given) | 55.6% | 8.74% (active) | -58.4% (active) | 23% | 12.8% | 12.8% | – | 16.8% |
| COCCOc1ccc(-c2nc3ccc(-c4nc5ccc(N6CCN(C)CC6)cc5[nH]4)cc3[nH]2)cc1 | 2.28% (active) | -30.5% (active) | -43.6% (active) | 4.55% (active) | 17.7% | -57.6% (active) | – | 46.2% |
| COc1cnc2c(c1)C(=O)c1c-2n(CCCBr)c(=O)c2cc([N+](=O)[O-])ccc12 | 2.87% (active) | 25.5% | 11.4% | 12.1% | 1.77% (active) | – | 13.7% | 1.44% (active) |
| C=C1CC2(OC1=O)C(=O)N(CCCCCCCCCCCCN1C(=O)C3(CC(=C)C(=O)O3)c3ccccc31)c1ccccc12 (stereo not given) | 64.8% | 84% | 73.1% | 26.1% | 38% | – | 92.8% | 93.6% |
| COc1ccc(C(=O)COc2ccc(/C=C3\Oc4ccc(Cl)cc4C3=O)cc2)cc1 | 78.2% | 98.1% | 106% | 83.6% | 47.1% | – | 111% | 98.8% |
| COc1ccc(C(=O)c2sc3nc(-c4ccccc4OC)ccc3c2N)cc1OC | 26.4% | 20.9% | 31.7% | 73.6% | 62.1% | 39.3% | – | 46.1% |
| NC(=S)N/N=C/c1cc(-c2cccc(N)c2)ccn1 | 10.8% | 55.4% | 32.9% | 35.6% | 21.9% | 28.4% | – | 30% |
| C#Cc1nc2ccccc2c(=O)[nH]1 | -30.6% (active) | -61.2% (active) | -58.2% (active) | -63.7% (active) | -25% (active) | -64.2% (active) | – | -65.7% (active) |

Reference: PubChem BioAssay (NCI)
